Measurements reported in the supplement of paper PMC11732987, “Enantioselective OTUD7B fragment discovery through chemoproteomics screening and high-throughput optimisation” (Communications Chemistry, 2025).

Tests used:
Assay in all cases: log2 ratio of Biotin-Ahx-Ub-VS probe labelling (fragment/DMSO); higher = less target engagement (more negative = stronger competition), active = hit call of the paper (q ≤ 0.05, log2 ratio ≤ -1)
Details in all cases: compound concentration: 200 uM; treatment time: 3 h
USP34 = USP34 (UniProt Q70CQ2)
Sequence of USP34 (Q70CQ2 whole entry, the tested form may be a part): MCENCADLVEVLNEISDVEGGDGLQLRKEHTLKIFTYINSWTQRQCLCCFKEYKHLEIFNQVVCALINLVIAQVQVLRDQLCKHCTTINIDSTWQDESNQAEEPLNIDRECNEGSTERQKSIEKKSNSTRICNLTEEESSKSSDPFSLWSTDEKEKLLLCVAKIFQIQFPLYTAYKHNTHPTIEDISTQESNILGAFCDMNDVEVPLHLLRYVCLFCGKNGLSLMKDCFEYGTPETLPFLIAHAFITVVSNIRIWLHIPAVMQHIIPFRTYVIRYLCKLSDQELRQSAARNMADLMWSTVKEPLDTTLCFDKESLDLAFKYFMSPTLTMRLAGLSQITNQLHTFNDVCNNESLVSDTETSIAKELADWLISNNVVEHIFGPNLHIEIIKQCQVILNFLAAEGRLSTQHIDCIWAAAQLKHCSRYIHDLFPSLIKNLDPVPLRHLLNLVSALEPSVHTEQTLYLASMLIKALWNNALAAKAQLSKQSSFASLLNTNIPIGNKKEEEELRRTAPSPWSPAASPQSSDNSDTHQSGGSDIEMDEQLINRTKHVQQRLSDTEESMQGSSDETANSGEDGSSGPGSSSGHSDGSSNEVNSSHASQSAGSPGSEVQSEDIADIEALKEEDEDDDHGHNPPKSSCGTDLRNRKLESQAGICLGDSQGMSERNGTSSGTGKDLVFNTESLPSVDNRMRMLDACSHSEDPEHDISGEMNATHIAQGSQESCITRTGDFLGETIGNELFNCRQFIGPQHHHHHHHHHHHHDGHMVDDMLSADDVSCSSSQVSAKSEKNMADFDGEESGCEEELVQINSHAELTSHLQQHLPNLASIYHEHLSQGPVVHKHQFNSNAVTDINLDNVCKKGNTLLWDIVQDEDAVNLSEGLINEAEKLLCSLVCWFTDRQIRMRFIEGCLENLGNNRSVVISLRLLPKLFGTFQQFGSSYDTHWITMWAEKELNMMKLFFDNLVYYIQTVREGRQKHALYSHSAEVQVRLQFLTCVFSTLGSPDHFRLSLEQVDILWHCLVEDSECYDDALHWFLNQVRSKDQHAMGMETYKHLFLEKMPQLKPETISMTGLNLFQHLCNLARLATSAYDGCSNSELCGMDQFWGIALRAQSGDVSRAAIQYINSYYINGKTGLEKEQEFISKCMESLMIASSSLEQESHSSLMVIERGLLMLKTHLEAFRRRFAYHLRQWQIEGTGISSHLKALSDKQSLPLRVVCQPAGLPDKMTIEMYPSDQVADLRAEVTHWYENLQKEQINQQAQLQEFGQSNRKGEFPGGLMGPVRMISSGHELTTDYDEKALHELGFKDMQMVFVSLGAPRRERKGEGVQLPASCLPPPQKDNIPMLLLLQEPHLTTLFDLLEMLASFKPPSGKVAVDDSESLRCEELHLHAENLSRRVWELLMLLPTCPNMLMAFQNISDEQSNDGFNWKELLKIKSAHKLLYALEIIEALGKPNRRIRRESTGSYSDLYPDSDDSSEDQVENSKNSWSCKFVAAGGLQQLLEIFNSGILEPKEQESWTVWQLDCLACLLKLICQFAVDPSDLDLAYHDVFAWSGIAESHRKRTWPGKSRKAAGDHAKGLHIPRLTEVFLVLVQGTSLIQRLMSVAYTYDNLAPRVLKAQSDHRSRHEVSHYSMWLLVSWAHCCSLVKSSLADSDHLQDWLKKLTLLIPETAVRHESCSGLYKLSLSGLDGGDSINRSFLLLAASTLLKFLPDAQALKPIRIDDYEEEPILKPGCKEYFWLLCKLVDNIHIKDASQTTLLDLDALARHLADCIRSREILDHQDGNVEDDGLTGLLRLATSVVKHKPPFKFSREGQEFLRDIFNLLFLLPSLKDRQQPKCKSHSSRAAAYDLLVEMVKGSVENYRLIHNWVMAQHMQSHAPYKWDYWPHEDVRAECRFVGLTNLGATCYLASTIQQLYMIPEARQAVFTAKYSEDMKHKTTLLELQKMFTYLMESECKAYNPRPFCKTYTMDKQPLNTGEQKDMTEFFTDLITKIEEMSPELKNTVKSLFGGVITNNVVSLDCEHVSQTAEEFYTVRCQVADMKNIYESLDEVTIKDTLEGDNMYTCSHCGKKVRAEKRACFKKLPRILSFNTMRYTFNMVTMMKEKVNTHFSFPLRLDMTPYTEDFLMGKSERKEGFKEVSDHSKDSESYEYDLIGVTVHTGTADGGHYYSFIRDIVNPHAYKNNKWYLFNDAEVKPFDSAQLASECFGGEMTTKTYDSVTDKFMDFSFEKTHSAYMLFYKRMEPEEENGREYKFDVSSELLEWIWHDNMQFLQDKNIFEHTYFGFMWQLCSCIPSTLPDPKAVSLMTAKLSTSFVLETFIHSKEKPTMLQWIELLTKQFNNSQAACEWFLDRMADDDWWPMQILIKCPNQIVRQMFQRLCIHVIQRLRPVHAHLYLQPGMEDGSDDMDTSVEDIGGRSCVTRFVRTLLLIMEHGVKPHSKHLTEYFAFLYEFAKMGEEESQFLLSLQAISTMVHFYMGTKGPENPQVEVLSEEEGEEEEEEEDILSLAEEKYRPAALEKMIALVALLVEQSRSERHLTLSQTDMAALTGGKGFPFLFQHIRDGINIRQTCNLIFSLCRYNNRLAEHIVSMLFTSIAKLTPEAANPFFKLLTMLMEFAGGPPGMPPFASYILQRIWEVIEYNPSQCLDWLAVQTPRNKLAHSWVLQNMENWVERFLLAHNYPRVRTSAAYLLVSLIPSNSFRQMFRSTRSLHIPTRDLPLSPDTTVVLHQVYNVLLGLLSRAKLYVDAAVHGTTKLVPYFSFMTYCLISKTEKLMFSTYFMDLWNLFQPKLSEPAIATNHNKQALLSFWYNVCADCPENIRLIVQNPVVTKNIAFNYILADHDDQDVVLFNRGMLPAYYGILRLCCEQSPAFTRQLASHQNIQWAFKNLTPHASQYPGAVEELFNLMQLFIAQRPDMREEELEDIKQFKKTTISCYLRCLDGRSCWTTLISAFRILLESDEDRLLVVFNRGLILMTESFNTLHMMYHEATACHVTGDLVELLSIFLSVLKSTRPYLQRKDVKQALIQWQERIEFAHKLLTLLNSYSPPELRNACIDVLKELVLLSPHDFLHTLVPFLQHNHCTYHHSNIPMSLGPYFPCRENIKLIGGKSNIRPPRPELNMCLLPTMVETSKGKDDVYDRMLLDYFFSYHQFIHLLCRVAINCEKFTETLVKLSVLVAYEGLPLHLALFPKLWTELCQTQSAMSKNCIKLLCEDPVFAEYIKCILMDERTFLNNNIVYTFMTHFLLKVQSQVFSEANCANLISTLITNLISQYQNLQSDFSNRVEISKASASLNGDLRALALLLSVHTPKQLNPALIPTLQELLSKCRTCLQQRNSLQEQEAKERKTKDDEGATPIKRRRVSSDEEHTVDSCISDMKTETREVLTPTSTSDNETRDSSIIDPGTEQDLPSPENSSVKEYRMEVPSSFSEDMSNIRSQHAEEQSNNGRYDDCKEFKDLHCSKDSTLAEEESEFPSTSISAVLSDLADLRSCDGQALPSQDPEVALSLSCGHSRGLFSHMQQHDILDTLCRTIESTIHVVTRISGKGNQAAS
Procedure, shortened: (§1)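 Labelled DUBs were enriched with NeutrAvidin, digested with LysC and trypsin, and run by diaPASEF LC-MS/MS. The labelling used Biotin-Ahx-Ub-VS at 0.5 µM final for 1 h on HEK293T lysate (495 µg per sample) previously treated in triplicate with fragment at 200 µM or vehicle for 3 h. Values are average log2 fragment/vehicle ratios by unpaired t-test on global-median-normalised Spectronaut quantities of proteins with ≥2 unique peptides.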

USP36 = target: T1, USP36 (UniProt Q9P275)
T1 sequence (whole entry): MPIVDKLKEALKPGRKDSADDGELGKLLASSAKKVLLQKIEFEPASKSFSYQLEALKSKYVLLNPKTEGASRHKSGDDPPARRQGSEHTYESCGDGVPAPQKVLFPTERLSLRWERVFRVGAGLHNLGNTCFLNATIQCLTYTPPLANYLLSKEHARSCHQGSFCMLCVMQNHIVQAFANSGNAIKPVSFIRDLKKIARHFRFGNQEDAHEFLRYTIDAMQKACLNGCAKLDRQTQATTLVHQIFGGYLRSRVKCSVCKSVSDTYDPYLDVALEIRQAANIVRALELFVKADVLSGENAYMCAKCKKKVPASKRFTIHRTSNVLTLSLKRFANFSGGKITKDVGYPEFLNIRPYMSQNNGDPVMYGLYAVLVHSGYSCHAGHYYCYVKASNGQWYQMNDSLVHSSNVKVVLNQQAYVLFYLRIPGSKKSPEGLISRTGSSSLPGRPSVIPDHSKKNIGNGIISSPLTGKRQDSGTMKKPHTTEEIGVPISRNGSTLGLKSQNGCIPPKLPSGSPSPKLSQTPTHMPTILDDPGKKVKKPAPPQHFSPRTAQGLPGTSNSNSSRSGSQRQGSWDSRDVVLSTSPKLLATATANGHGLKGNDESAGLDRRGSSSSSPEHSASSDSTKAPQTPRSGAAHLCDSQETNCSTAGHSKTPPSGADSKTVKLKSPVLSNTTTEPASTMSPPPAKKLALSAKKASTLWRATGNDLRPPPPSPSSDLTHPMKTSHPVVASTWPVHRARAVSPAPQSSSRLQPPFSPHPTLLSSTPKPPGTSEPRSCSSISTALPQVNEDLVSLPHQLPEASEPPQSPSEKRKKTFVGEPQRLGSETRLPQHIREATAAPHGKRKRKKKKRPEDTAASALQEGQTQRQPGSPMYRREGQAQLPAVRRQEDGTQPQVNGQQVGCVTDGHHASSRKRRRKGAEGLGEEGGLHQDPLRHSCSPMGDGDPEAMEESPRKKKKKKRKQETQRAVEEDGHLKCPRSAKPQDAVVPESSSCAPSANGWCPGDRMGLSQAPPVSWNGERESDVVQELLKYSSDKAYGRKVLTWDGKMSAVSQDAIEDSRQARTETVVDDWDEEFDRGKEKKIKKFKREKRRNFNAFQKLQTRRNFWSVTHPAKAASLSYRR
Procedure, shortened: as §1

USP38 = target: T2, USP38 (UniProt Q8NB14)
T2 sequence (whole entry): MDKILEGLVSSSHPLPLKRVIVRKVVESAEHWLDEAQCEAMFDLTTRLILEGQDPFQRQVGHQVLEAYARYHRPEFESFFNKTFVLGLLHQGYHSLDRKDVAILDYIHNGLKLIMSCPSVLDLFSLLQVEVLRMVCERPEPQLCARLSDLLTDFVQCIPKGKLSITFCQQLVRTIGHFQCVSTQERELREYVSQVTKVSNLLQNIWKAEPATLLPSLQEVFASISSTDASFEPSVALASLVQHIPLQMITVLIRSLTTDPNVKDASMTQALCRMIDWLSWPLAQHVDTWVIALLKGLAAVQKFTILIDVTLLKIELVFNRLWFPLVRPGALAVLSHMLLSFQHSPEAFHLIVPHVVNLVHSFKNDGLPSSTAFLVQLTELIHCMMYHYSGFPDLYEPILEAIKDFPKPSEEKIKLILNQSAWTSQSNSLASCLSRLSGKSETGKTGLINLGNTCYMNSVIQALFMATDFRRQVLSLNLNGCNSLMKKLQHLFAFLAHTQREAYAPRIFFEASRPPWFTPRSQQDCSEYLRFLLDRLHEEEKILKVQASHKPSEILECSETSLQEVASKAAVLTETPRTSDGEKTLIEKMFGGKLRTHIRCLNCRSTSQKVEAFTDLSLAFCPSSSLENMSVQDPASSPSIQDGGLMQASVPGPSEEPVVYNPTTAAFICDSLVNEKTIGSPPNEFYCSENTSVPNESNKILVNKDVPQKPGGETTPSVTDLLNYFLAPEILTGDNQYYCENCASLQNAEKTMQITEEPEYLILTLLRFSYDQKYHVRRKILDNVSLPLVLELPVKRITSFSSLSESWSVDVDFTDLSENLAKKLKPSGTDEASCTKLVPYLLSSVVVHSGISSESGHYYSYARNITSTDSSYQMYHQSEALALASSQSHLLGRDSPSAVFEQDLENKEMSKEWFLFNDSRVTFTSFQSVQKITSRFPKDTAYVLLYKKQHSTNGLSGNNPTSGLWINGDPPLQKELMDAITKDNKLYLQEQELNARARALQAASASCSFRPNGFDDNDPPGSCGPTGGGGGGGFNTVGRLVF
Procedure, shortened: as §1

USP39 = target: T3, USP39 (UniProt Q53GS9)
T3 sequence (whole entry): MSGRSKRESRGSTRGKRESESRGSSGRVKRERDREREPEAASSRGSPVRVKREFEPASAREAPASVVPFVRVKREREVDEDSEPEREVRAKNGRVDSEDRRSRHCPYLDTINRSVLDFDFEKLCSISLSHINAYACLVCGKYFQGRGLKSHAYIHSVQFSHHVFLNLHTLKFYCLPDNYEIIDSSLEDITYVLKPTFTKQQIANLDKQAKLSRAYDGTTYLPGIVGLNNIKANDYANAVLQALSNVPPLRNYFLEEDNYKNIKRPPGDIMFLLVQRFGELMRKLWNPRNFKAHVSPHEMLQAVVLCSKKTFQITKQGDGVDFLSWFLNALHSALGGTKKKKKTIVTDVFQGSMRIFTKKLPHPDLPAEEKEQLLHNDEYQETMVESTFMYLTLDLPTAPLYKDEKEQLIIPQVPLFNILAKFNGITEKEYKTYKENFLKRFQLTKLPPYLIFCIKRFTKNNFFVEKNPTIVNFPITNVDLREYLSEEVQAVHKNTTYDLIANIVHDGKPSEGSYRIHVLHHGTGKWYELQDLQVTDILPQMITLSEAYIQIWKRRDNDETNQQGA
Procedure, shortened: as §1

USP4 = target: T4, USP4 (UniProt Q13107)
T4 sequence (whole entry): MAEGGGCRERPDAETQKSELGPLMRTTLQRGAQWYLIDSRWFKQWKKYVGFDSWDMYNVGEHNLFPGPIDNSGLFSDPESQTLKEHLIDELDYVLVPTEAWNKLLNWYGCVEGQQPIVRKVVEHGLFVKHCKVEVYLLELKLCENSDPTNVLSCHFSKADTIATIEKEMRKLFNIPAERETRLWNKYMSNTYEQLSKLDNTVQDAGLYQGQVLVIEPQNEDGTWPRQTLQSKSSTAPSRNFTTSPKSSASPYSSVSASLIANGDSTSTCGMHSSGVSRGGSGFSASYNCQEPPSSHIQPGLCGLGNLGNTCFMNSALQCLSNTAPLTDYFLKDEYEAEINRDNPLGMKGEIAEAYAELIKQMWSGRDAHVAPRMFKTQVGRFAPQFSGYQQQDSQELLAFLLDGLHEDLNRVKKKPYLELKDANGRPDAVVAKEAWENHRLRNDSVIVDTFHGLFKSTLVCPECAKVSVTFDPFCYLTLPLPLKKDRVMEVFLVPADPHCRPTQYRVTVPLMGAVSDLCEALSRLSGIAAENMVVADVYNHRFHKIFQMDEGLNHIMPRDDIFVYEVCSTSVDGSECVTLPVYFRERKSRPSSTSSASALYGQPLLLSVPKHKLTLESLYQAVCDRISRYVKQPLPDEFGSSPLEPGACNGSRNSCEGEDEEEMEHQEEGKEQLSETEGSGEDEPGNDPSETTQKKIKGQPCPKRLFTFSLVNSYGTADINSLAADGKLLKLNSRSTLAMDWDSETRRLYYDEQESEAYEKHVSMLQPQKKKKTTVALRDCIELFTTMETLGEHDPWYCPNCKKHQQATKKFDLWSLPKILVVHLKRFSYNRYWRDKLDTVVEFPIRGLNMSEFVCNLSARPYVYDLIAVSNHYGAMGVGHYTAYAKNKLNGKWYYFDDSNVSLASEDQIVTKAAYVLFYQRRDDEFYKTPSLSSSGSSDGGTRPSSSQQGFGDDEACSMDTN
Procedure, shortened: as §1

Measured: log2 ratio of Biotin-Ahx-Ub-VS probe labelling

CC(NC(=O)CCl)c1cnn(C2CC2)c1 (stereo not given)
inactive: USP34 -0.133 | USP36 -0.123 | USP38 -0.144 | USP39 -0.0478 | USP4 -0.409
